The full data set covers some 6,500 targets. This sample favours those with a hit. About 2% of all pairs of compound and target were hits.

Sequence of UniProt Q9Y230 (Q9Y230 whole entry): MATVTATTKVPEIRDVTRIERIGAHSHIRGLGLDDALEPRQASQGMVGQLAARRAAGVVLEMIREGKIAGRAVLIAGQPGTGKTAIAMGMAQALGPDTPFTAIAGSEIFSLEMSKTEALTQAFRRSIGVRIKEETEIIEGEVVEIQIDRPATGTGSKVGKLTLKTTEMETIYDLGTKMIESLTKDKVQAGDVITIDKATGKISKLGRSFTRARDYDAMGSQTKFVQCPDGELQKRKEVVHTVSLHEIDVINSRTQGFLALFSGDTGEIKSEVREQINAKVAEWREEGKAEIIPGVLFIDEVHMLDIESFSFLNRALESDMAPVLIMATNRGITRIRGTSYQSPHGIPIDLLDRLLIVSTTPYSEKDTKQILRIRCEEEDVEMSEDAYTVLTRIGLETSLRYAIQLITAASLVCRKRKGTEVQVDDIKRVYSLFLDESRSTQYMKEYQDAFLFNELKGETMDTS
Sequence of UniProt Q9UGV2 (Q9UGV2 whole entry, looked up): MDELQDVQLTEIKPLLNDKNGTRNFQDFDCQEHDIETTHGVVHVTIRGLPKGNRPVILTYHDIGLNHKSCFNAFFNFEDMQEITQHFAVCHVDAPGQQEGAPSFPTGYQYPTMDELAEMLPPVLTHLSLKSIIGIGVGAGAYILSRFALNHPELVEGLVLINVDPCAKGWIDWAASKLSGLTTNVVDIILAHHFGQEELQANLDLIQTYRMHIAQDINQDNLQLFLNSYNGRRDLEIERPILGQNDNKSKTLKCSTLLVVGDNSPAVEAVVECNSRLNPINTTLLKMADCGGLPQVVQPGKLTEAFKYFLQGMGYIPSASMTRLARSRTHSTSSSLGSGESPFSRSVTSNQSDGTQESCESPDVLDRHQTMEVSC
Sequence of UniProt Q9C0C2 (Q9C0C2 whole entry, looked up): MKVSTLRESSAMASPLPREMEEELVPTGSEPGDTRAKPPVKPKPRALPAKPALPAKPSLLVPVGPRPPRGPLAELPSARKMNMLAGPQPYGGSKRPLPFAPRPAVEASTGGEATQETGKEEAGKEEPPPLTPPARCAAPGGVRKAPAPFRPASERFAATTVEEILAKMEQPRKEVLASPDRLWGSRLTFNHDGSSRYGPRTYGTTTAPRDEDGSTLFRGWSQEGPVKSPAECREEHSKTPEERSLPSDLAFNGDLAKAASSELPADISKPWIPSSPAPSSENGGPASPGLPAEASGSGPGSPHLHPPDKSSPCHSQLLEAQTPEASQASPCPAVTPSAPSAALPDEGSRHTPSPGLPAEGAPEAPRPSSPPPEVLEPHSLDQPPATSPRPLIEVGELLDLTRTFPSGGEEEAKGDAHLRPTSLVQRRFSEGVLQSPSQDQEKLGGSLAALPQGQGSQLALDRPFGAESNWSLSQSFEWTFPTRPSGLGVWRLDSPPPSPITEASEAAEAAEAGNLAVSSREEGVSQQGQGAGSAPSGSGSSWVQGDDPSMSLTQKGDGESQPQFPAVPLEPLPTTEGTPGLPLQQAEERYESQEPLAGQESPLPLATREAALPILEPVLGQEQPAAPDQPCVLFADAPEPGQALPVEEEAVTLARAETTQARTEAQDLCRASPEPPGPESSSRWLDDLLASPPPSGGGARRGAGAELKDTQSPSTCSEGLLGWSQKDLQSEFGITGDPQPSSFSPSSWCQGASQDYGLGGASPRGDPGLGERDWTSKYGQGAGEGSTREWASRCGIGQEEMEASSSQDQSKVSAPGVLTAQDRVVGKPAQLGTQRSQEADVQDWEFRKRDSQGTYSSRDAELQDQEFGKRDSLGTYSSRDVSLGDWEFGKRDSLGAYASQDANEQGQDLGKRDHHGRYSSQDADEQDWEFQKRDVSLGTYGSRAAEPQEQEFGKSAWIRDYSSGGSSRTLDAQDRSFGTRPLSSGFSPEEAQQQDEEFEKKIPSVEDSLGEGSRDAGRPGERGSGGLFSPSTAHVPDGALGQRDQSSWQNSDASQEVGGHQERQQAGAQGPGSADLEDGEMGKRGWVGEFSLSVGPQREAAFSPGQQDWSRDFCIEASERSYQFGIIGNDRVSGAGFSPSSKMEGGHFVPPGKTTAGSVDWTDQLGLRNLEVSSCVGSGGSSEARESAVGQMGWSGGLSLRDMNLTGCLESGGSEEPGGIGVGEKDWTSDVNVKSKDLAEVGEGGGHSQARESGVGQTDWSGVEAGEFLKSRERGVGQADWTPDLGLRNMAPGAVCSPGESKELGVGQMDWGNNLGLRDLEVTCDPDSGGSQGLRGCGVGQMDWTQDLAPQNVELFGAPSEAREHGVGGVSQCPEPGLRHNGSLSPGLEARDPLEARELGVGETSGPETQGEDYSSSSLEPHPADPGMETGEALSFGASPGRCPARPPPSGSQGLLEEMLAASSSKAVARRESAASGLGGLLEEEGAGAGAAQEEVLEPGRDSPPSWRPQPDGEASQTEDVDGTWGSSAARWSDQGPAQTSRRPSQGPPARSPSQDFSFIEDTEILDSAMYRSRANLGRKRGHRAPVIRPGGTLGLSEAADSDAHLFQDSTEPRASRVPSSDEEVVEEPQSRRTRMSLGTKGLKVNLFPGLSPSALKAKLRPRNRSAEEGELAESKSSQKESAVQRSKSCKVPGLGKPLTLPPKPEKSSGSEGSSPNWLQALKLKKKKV
Sequence of UniProt Q9UHW5 (Q9UHW5 whole entry, looked up): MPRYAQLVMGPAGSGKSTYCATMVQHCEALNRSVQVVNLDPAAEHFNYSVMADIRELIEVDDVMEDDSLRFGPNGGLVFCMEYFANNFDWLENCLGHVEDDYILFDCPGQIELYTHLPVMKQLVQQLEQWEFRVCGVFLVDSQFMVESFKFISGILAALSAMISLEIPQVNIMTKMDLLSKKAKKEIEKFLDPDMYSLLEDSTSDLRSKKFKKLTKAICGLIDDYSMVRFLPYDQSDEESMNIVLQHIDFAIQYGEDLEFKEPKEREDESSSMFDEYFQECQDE
Sequence of UniProt Q9ULH0 (Q9ULH0 whole entry, looked up): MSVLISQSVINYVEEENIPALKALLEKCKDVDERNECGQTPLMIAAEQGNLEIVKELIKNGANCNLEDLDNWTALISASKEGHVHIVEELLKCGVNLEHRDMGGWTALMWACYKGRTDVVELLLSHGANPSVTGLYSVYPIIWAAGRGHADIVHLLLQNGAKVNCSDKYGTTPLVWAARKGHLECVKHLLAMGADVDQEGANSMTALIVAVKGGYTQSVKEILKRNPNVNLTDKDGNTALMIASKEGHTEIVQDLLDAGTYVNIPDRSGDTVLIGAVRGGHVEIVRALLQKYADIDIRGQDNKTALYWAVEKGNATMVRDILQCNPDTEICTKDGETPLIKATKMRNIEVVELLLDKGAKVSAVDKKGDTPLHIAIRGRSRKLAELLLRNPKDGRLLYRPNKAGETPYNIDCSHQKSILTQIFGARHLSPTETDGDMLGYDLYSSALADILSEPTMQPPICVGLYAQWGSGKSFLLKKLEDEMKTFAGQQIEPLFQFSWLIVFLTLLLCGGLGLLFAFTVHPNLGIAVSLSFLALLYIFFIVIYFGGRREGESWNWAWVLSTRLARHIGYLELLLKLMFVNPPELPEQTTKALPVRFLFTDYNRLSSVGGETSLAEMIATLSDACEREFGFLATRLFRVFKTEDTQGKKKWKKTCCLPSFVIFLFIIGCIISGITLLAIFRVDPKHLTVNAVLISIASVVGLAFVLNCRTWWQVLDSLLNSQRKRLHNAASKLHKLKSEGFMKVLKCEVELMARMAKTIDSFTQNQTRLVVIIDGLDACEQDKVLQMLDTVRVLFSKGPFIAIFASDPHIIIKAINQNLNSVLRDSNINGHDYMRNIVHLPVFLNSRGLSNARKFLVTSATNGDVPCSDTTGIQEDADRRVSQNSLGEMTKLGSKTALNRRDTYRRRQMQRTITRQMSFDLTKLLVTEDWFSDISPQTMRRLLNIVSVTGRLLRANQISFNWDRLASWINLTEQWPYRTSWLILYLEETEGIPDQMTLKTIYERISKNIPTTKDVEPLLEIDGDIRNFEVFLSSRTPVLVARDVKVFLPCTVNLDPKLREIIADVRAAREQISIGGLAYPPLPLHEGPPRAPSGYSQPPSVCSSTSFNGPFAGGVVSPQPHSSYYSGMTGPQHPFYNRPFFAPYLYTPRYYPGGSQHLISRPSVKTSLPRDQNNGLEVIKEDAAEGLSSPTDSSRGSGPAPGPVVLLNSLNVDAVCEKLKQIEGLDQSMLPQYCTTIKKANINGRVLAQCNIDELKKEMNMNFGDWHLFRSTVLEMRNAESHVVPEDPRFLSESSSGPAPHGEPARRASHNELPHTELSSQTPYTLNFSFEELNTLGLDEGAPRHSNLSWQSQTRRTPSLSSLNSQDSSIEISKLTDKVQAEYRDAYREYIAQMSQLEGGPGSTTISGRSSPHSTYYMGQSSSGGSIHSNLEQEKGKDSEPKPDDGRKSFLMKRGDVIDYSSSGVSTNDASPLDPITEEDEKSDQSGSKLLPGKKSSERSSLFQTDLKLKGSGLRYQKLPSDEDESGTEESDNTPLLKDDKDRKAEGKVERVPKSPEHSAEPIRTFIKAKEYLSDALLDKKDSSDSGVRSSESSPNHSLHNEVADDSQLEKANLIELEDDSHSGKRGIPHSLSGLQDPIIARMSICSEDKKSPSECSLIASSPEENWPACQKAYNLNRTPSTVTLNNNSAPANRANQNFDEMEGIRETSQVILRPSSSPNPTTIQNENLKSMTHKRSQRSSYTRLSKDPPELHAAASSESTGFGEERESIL
Sequence of UniProt Q9NXV2 (Q9NXV2 whole entry, looked up): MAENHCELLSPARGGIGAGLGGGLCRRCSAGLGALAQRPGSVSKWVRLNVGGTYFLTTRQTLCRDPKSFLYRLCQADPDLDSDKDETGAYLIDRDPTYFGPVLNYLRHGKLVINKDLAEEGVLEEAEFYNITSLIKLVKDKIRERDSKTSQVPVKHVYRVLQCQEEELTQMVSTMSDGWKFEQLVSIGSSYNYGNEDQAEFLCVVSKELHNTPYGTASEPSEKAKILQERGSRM
Sequence of UniProt Q9NVP2 (Q9NVP2 whole entry, looked up): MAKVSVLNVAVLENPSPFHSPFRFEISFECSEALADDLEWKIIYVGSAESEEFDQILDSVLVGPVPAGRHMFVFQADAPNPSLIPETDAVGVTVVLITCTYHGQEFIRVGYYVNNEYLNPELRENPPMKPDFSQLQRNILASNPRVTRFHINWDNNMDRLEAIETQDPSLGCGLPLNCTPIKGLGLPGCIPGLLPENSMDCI

Compound in the experiment: COC(=O)C#Cc1ccccc1 [methyl 3-phenylpropiolate]
Briefly: log2 ratio of iodoacetamide-alkyne labeling of the cysteine site, DMSO over compound (competition); higher = stronger covalent engagement of the cysteine by the compound, active = 1 or more. As to conditions: 500 µM; treatment time 1 h; system: HEK293T cell lysate. The essentials:
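After 1 h at ambient temperature with vehicle or electrophile (500 µM), HEK293T lysate (2 mg/mL) was labelled for 1 h with iodoacetamide alkyne and clicked to sCIP-TMT reagents. Pooled samples were trypsin-digested overnight at 37 °C, streptavidin-enriched, acid-eluted and analysed by Orbitrap Eclipse LC-MS/MS with FAIMS, then quantified in FragPipe over three replicates with duplicate channels. A cysteine's log2 competition ratio is its mean control-channel over mean compound-channel reporter intensity. Cysteines quantified in only one replicate were not included.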
Take MLXIP C738 (UniProt Q9HAP2): the “log2 ratio of iodoacetamide-alkyne labeling” value (shortened to “log2 ratio”) was -0.0833 (inactive). On to NDRG3 C290 (UniProt Q9UGV2), for which the “log2 ratio” value is -0.105 (inactive). The value for GPN3 C219 (UniProt Q9UHW5) was 0.0998 (inactive); that for MRPS18C C90 (UniProt Q9Y3D5) was 0.167 (inactive); that for KIDINS220 C867 (UniProt Q9ULH0) was 0.436 (inactive).

ACAT2 C360 (UniProt Q9BWD1): the “log2 ratio” value is -0.0247 (inactive). ASF1B C172 (UniProt Q9NVP2): the “log2 ratio” value is 1.22 (active).

Take PPA2 C161 (UniProt Q9H2U2): the “log2 ratio” value is -0.42 (inactive). The value for SAE1 C214 (UniProt Q9UBE0) was 0.502 (inactive); that for UniProt Q9Y3B4_C83 was 0.2 (inactive); that for TNKS1BP1 C1337 (UniProt Q9C0C2) was 1.01 (active). The result for RUVBL2 C227 (UniProt Q9Y230) reads 0.198 (inactive).

As to RRBP1 C892 (UniProt Q9P2E9), the “log2 ratio” value is 0.291 (inactive). As to UniProt Q9P260_C624, the “log2 ratio” value is 0.299 (inactive).

Turning to UTP6 C309 (UniProt Q9NYH9), the “log2 ratio” value is 0.0486 (inactive). With RAB3GAP2 C67 (UniProt Q9H2M9), the “log2 ratio” value was 0.306 (inactive). For UniProt Q9BYV8_C171, the “log2 ratio” value is 0.361 (inactive). Consider PPME1 C386 (UniProt Q9Y570), for which the “log2 ratio” value was 1.48 (active). The result for TELO2 C367 (UniProt Q9Y4R8) reads 0.0485 (inactive); that for KCTD5 C6 (UniProt Q9NXV2), 0.701 (inactive). For the target UniProt Q9Y2D5_C296, the “log2 ratio” value was 0.394 (inactive). The value for NOP16 C36 (UniProt Q9Y3C1) was 1.12 (active); that for MRPS7 C152 (UniProt Q9Y2R9) was -0.102 (inactive). The value for EPS15L1 C470 (UniProt Q9UBC2) was 0.13 (inactive); that for AGTPBP1 C567 (UniProt Q9UPW5) was 1.18 (active); that for SPATA5L1 C309 (UniProt Q9BVQ7) was 1.11 (active). The value for UBE2O C400 (UniProt Q9C0C9) was -0.416 (inactive); that for MRPL44 C53 (UniProt Q9H9J2) was -0.0312 (inactive); that for UNK C383 (UniProt Q9C0B0) was 0.721 (inactive). CACYBP C173 (UniProt Q9HB71): the “log2 ratio” value is 0.182 (inactive). In the case of SRRM2 C1016 (UniProt Q9UQ35), the “log2 ratio” value is 1.12 (active). The result for BRD7 C338 (UniProt Q9NPI1) reads 1.01 (active); that for NAT10 C489 (UniProt Q9H0A0), 0.0616 (inactive); that for RNF126 C15 (UniProt Q9BV68), 0.119 (inactive). As for UNC45A C420 (UniProt Q9H3U1), the “log2 ratio” value is 0.56 (inactive). LIMD1 C305 (UniProt Q9UGP4): the “log2 ratio” value was 1.43 (active). Consider TANC1 C1594 (UniProt Q9C0D5), for which the “log2 ratio” value is 1.06 (active). The value for UniProt Q9Y3U8_C48 was 0.297 (inactive); that for UniProt Q9Y3D0_C93 was 0.0692 (inactive); that for TACC3 C206 (UniProt Q9Y6A5) was -0.132 (inactive).

For the origin of these results see the supplement of paper PMC11006884.
